From PubChem BioAssay AID504652 (National Center for Advancing Translational Sciences (NCATS), 2011)
Screen size: about 360,000 compounds; about 11,000 (3.1%) were called active. Cut-off read from the data, not from the text of the source: active = activity change below about -30%; inactive = the rest. Shown is part of a subset that was picked to be rich in actives.

Molecular target: D(1A) dopamine receptor (Homo sapiens) (UniProt P21728)
Assay: Antagonist of Human D 1 Dopamine Receptor: qHTS
Conditions: HEK293 TREx D1 cells, calcium flux, dopamine EC80; at 10 µM; hits give low values
In short: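 Cells carrying a force-coupled, tetracycline-inducible human D1 receptor report calcium flux. Each well gets a 10 s baseline, compound with 180 s monitoring, then an EC80 dopamine stimulus with a second 180 s kinetic read.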
% is set by controls: 0 for no effect and ±100 for the full control effect.

Sequence of D(1A) dopamine receptor (Homo sapiens) (P21728 whole entry, looked up): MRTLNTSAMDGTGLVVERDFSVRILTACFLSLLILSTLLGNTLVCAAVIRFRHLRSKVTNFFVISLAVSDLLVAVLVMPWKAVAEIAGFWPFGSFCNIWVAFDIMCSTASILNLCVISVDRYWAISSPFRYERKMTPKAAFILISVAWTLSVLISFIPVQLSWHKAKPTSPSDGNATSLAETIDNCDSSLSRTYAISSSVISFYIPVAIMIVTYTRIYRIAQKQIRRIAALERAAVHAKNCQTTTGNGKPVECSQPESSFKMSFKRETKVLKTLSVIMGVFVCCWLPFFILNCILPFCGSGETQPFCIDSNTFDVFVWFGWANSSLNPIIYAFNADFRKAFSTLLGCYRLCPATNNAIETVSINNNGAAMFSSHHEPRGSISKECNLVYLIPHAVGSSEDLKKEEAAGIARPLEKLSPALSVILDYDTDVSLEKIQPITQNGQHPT

Activity change, negative = inhibition, active:
O=C(O)CCCc1ccccc1 -31.7%
O=C(NCCCNc1ccc([N+](=O)[O-])cc1Cl)c1ccccc1F -30.1%
COc1ccc(C(=O)NC(=S)Nc2ccc(N3CCCC3)cc2)cc1OC -30.7%
CCC(=O)N1CCc2cc(S(=O)(=O)NC(C(=O)N3CCc4ccccc4C3)C(C)C)ccc21 (stereo not given) -32.3%
S=C(Nc1ccc(Br)cc1)NC1CCN(Cc2ccccc2)CC1 -68.5%
Cc1ccc2[nH]c(=O)c(CN(CCCN(C)C)C(=O)Nc3cccc(Cl)c3)cc2c1 -39.7%
Cc1c(C(=O)N2CCOCC2)[nH]c2ccc(OCc3ccccc3)cc12 -45.7%
COc1cc(OC)c(-n2cc(-c3ccc(Cl)cc3)[nH]c2=O)cc1Cl -36.2%

Activity change, negative = inhibition, inactive:
O=c1c2ccccc2n(Cc2cccc(Cl)c2)c(=O)n1Cc1ccccc1 -3.55%
COc1ccc(NC(=O)COCc2cc(-c3ccco3)on2)cc1 8.36%
COc1ccc(-c2csc(-c3c(N)c(C(=O)c4ccc(OC)c(OC)c4)n4ccccc34)n2)cc1 -1.18%
COc1ccc(C)cc1Nc1nc2ccccc2c2nnc(C)n12 1.83%
COc1ccc(CNC(=O)c2ccc3c(c2)nc2n3CCOC2)c(OC)c1 1.06%
CCCN1CCN(CCCNC(=O)Cn2nc(CC)n3c(cc4occc43)c2=O)CC1 -17.4%
CS(=O)(=O)N1CCN(c2ccc(C(=O)NC3C4CC5CC(C4)CC3C5)cc2[N+](=O)[O-])CC1 (stereo not given) -9.31%
CCCCC(=O)OC1=CN(Cc2ccccc2)S(=O)(=O)c2ccccc21 -18.6%
O=C(NCCNc1ccc([N+](=O)[O-])cc1Cl)c1ccccc1F -1.54%
O=C(O)c1ccc(Nc2nc(-c3ccccc3)c3cc(Br)ccc3n2)cc1 -12.9%
COc1cc(Cl)c(C)cc1Nc1nnc(-n2nc(C)cc2C)c2ccccc12 -5.89%
Cc1c(CNC(C)c2ccccc2)c(C(=O)O)c(C)n1Cc1c(F)cccc1Cl (stereo not given) 18.6%
O=C(CCC1N=C2c3ccccc3N=C(SCc3ccccc3F)N2C1=O)NCCc1ccccc1 (stereo not given) 14.5%
O=C(O)CC/C(=C\c1cc2c(cc1Br)OCO2)c1nc2ccccc2s1 -6.84%
CCN1CCCC1CNC(=O)c1cc2c(=O)n(C)c3ccccc3c2n1C (stereo not given) -10.7%
CCOC(=O)c1c(NC(=O)CSc2cn(CCNC(=O)c3cccc(C(F)(F)F)c3)c3ccccc23)sc2c1CCC2 -11.4%
CCOc1ccccc1C(=O)NCc1ccc2c(c1)CCN2C(=O)c1ccc(F)cc1 -20.6%
CCc1cccc(NC(=O)CSc2nccn2C)c1 6.16%
COc1ccc(-c2cn3c(C)c(C(=O)Nc4cc(C)cc(C)c4)sc3n2)cc1 9.7%
CCOc1ccc(OCC)c(NC(=O)CN(c2ccc(C)cc2)S(=O)(=O)c2c(C)n[nH]c2C)c1 -7.76%
CCOC(=O)c1ccc(NC(=O)CCS(=O)(=O)c2ccc(C)cc2)cc1 2.9%
CCCN1C(=O)C(O)(CC(=O)c2ccc(CC)cc2)c2cc(Br)ccc21 (stereo not given) -2.04%
COCCNS(=O)(=O)c1cc(-c2nn3c(C)nnc3c3ccccc23)ccc1C -4.16%
Cc1cc(C)cc(OCC(=O)Nc2ccc(S(=O)(=O)Nc3ccccn3)cc2)c1 -0.845%
O=C(Cn1c(=O)nc(-c2ccccc2)c2cc(Cl)ccc21)NCc1ccc(Cl)cc1 7.3%
COc1ccc(NC(=O)N2CCCn3nc(C)cc32)cc1OC -22.3%
C/C(=C/c1ccccc1)C(=O)N1CCN(c2ccccc2)CC1 -2.86%
COc1ccccc1N1CCN(C(=O)C2CCN(S(=O)(=O)c3c(C)noc3/C=C/c3ccc(C)cc3)CC2)CC1 1.37%
Cc1ccc(C2CC(c3cccc(C)c3)n3nc(N)nc3N2)cc1 (stereo not given) 9.87%
CC(C)c1ccc(N2CCN(C(=O)c3ccccc3NC(=O)/C=C(\C(=O)O)c3ccccc3)CC2)cc1 -3.41%
Cc1ccc(/C=C(\C#N)C(=O)Nc2cc(C)ccc2C)cc1 2.52%
COc1cc(CN(CC2CCCO2)C(=O)c2ccccc2F)cc(OC)c1OC (stereo not given) -5.27%
CNc1ccc(-c2nc(-c3ccccc3C)no2)cc1[N+](=O)[O-] -6.85%
COc1ccccc1C(=O)Nc1ccc(C)c(S(=O)(=O)N2CCCCC2)c1 -2.3%
O=C(Cn1c(=O)n(-c2ccc(F)cc2)c(=O)c2sccc21)Nc1cccc(C(F)(F)F)c1 10.9%
COC(=O)c1ccc(-c2noc(CN(Cc3ccccn3)CC3CCCO3)n2)cc1 (stereo not given) -16.4%
CCOc1ccccc1NC(=O)CCn1cnnn1 -17.8%
